# Reference: PubChem BioAssay AID588343 (Broad Institute, 2011)
# In all, about 1,200 compounds went through this assay and about 650 (54%) were called active. Roughly 5% stayed inconclusive and do not appear here.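 The calls were made as follows: active = signal-lowering curve whose fitted half-maximal concentration is at or below ten times the top valid dose tested; inconclusive = flat curve with 30 to 70% inhibition, or poor fit; inactive = signal increase, flat within 30%, or potency beyond limit.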 So high a share suggests a set chosen from earlier hits. The list is a sample of the results. Measured potencies and affinities stand elsewhere.
# Assay: inhibitors of LMP1-driven NF-kB reporter, dose response, cell-based, HEK293, luciferase, cherry-pick (AID 588343)
# Settings: HEK293 LMP1 TES2 NF-kB luciferase reporter, 16 h; series mostly up to 35 µM
row,SMILES,outcome
1,C=CCN1CCc2cc(O)c(O)cc2C(c2ccccc2)C1 (stereo not drawn),inactive
2,Cc1ccc(C)c(S(=O)(=O)N2CCN(C(=O)c3ccc(C)s3)CC2)c1,inactive
3,COc1ccccc1-c1ccccc1C1=CC(=O)CC(C)(C)C1=O,inactive
4,CCOC(=O)N1CCN(C(=O)C2CCC(=O)N(Cc3ccccc3OC)C2)CC1 (stereo not drawn),inactive
5,COc1ccc(C(=O)NCCN2CCOCC2)cc1[N+](=O)[O-],inactive
6,CNC(=O)c1[nH]cnc1C(=O)N[C@@H](CCCCNC(=O)OC(C)(C)C)C(=O)OC(C)(C)C,inactive
7,Cc1cccc(C)c1Nc1nc2ccccc2o1,inactive
8,OCc1cc(C(O)CNCCCCCCOCCCCc2ccccc2)ccc1O (stereo not drawn),inactive
9,COc1ccccc1NC(=O)c1c(Nc2ccccc2C)sc(C(=O)Nc2cccc(Cl)c2)c1N,inactive
10,O=C(OCc1nc2ccccc2s1)[C@@H]1CCCN1S(=O)(=O)c1ccccc1F,inactive
11,C[C@@H](OC(=O)c1[nH]cnc1C(=O)N1CCc2ccccc2C1)c1ccccc1,inactive
12,O=C(Nc1ccc(Cl)cc1)c1ccco1,inactive
13,CSCCC(NC(=O)c1ccco1)C(=O)OCC(=O)Nc1ncc(Cl)c(C)c1Cl (stereo not drawn),inactive
14,C[C@H]1C[C@H]2[C@@H]3CCC4=CC(=O)C=C[C@]4(C)[C@@]3(F)[C@@H](O)C[C@]2(C)[C@@]1(O)C(=O)CO,inactive
15,CCn1c(CCNC(=O)c2ccc(OC)cc2)nnc1SCc1ccc(Cl)cc1Cl,inactive
16,CCC(Oc1ccccc1)C(=O)NC1CCSC1=O (stereo not drawn),inactive
17,CC1=C(C)C(OCCCl)N(c2cc(O)c(Cl)cc2F)C1=O (stereo not drawn),inactive
18,O=C(C[n+]1ccccc1)N/N=C/c1ccc(O)cc1,inactive
19,CC(C)Cc1ccc([C@H](C)C(=O)O)cc1,inactive
20,Cc1ccc(CNC(=O)C2CCN(S(=O)(=O)c3c(C)noc3/C=C/c3ccco3)CC2)cc1,inactive
21,C[C@@H]1CN([C@@H](C)CO)C(=O)c2cc(NC(=O)Nc3ccccc3)ccc2O[C@H]1CN(C)C(=O)Nc1cccc2ccccc12,inactive
22,O=C(NN1C(=O)C2C3C=CC(C4CC34)C2C1=O)c1cccc(Cl)c1 (stereo not drawn),inactive
23,NC(=O)c1ncn([C@@H]2O[C@H](CO)[C@@H](O)[C@H]2O)n1,inactive
24,Nc1ccc(CCNc2ncnc3c2ncn3[C@@H]2O[C@H](CO)[C@@H](O)[C@H]2O)cc1,inactive
25,Nc1ccn(C2CCCO2)c(=O)n1 (stereo not drawn),inactive
26,CCOc1ccccc1/C=C/c1onc(C)c1S(=O)(=O)N1CCC(C(=O)N(CC)CC)CC1,inactive

row,SMILES,outcome
1,CCCC(=O)NCCCc1nc2ccccc2n1C,inactive
2,COc1nc(Nc2nc3ccccc3c(=O)[nH]2)nc2ccc(C)cc12,inactive
3,COc1c(S(=O)(=O)N2CCN(c3ccc(F)cc3)CC2)ccc(Cl)c1Cl,inactive
4,O=C(CCCOc1ccccc1)N1CCN(c2ccccc2)CC1,inactive
5,Cc1cccc(NC(=O)Nc2c(C)n(C)n(-c3ccccc3)c2=O)c1C,inactive
6,Cc1ccc(NC(=S)Nc2cccc(S(=O)(=O)Nc3c(C)n(C)n(-c4ccccc4)c3=O)c2)cc1,inactive
7,C/C(=N\NS(=O)(=O)c1ccc([N+](=O)[O-])cc1)c1cccs1,inactive
8,O=C(CCNc1cccc(F)c1)c1cc2ccccc2o1,inactive
9,Cc1ccccc1CC(=O)NCc1cccnc1,inactive
10,COc1ccc(-c2ccc3c(c2)S(=O)(=O)c2cccc(C(=O)NCc4cc(C)oc4C(F)(F)F)c2C3=O)cc1OC,inactive
11,Cc1ccc(N2CCCCn3c2nc2c3c(=O)n(CC(=O)O)c(=O)n2C)cc1,inactive
12,Cc1ccnc(N/C=C(/NC(=O)c2ccccc2)C(=O)N/N=C\c2ccc(F)cc2)n1,inactive
13,COc1ccc(-c2cc(C(F)(F)F)n3nc(C(=O)N4CCOCC4)nc3n2)cc1,inactive
14,O=C(Nc1nnc(N2CCCCCC2)s1)c1cc(-c2ccc(Br)cc2)on1,inactive
15,COCCCNC(=O)CN1C(=O)COc2ccc(S(=O)(=O)N3CCOCC3)cc21,inactive
16,CCCSc1nc2cc(S(=O)(=O)N3CCOCC3)ccc2n1CC,inactive
17,CN(C)CCN(Cc1ccc(Cl)cc1)c1ccccn1,inactive
18,COc1ccc(CC(C)NCC(O)c2ccc(O)c(NC=O)c2)cc1 (stereo not drawn),inactive
19,CCOC(=O)C1=C(C)NC(C)=C(C(=O)OCC)C1c1cn(-c2ccccc2)nc1-c1ccco1,inactive
20,O=C(CSc1nnc(-c2cccc(S(=O)(=O)N3CCOCC3)c2)n1C1CCCCCC1)NCc1ccccc1,inactive
21,O=C(Nc1cc(S(=O)(=O)N2CCOCC2)ccc1Cl)c1ccncc1,inactive
22,N=c1c(-c2nc3ccccc3[nH]2)cc(C(=O)c2cccs2)nn1-c1ccccc1,inactive
23,CCCC(=O)NCCCc1nc2ccccc2[nH]1,inactive
24,Cc1cc(NC(=O)c2ccc(C)s2)n(-c2nc3ccccc3[nH]2)n1,inactive
25,O=c1cc(Cl)nc2ccccn12,inactive
26,COc1ccc2[nH]c3c(=O)n(CCCCC(=O)N4CCC(C(N)=O)CC4)c(=S)[nH]c3c2c1,inactive

row,SMILES,outcome
1,O=C(Cc1ccc(Cl)cc1)NCC(=O)N1CCCCC1,inactive
2,Cc1ccccc1N(C(=O)c1snc(C(N)=O)c1N)C(C(=O)NC1CCCCC1)c1ccc(O)cc1 (stereo not drawn),inactive
3,S=C1SCN(Cc2ccccc2)CN1Cc1ccco1,inactive
4,CCOc1cc(/C=C2/C(=N)N3N=C(CC)SC3=NC2=O)ccc1OC(=O)c1ccco1,inactive
5,CC(=O)Oc1ccc(C(=O)Nc2cccnc2)cc1,inactive
6,COc1ccc(CCC(=O)Nc2ccc(C)c([N+](=O)[O-])c2)cc1,inactive
7,O=C(COc1ccc2ccccc2c1)NCCNC(=O)COc1ccc2ccccc2c1,inactive
8,CNC(=O)C1=NCCCc2cc(OC)c(OC)cc21,inactive
9,O=C(NC1CCCCC1)N1CCN(c2ccc([N+](=O)[O-])cc2)CC1,inactive
10,COc1ccc(-n2nc(C(=O)c3cccs3)cc(-c3nc4ccccc4[nH]3)c2=N)cc1,inactive
11,CNC(=S)N1N=C(c2cccs2)CC1c1ccc(F)cc1 (stereo not drawn),inactive
12,O=C(CN1C(=O)C2C3C=CC(C3)C2C1=O)NCCC1=CCCCC1 (stereo not drawn),inactive
13,O=C(COC(=O)c1ccc(S(=O)(=O)NCc2ccco2)cc1)Nc1ccc(Cl)cn1,inactive
14,O=C(CN(Cc1cccs1)C(=O)CNS(=O)(=O)c1ccccc1)NCc1ccco1,inactive
15,Cc1ccnc(NC(=O)c2cccc(NC(=O)c3ccc(Cl)c(Cl)c3)c2)c1,inactive
16,CCOc1ccc(NC(=O)Cn2cc(C(=O)CC)c3ccccc32)cc1,inactive
17,CC(=O)Nc1ccc(OCC(O)CNC(C)C)cc1 (stereo not drawn),inactive
18,Cc1cc(OCC(=O)Nc2cnn(CCCC(=O)O)c2)ccc1Cl,inactive
19,COc1ccc(NC(=O)Cn2nnc(C(=O)NCc3ccccc3)c2N)c(OC)c1,inactive
20,COC(=O)c1cccc(COC(=O)c2ccccc2NC(=O)c2ccco2)c1,inactive
21,COc1cccc(-c2nc(NCc3ccccc3)c3ccccc3n2)c1O,inactive
22,C=CCN(c1ccc(C(=O)Nc2ccc3c(c2)n(C)c(=O)n3C)cc1)S(C)(=O)=O,inactive
23,Cn1cccc1CC(=O)NNC(=S)Nc1ccccc1Cl,inactive
24,COc1ccc(NC(=O)NCCN2CCc3ccccc3C2)cc1,inactive
25,O=C(Nc1ccc2c(c1)C(=O)OC2)c1ccc(C(F)(F)F)cc1,inactive
26,COc1ccc(NC(=O)C[C@H]2C(=O)N(CCc3ccccc3)C[C@@H]2c2ccc(OC)cc2)cc1,inactive

row,SMILES,outcome
1,COc1ccc(C(CNC(=O)Nc2ccccc2)N2CCN(C)CC2)cc1 (stereo not drawn),inactive
2,CCNc1nc(CN2CCOCC2)nc2sc3c(c12)CCC3,inactive
3,COc1cccc(C2Nc3ccc4ccccc4c3C3=C2C(=O)CC(C)(C)C3)c1OCC(=O)O (stereo not drawn),inactive
4,O=C(CN1C(=O)CCOc2ccccc21)Nc1ccc(Cl)c(S(=O)(=O)N2CCOCC2)c1,inactive
5,COc1ccc(C(c2sc3nc(C)nn3c2O)N2CCC(C(N)=O)CC2)cc1OC (stereo not drawn),inactive
6,CC1=C(CC(=O)O)c2cc(F)ccc2C1=Cc1ccc(S(C)(=O)=O)cc1,inactive
7,COc1ccc(NC(=O)N(CCN2CCCC2)Cc2cc3cc(OC)c(OC)cc3[nH]c2=O)cc1,inactive
8,O=C(Nc1ncc(Br)s1)C(Cc1ccccc1)n1cccc1 (stereo not drawn),inactive
9,CCOC(=O)c1cc(-c2ccccc2)n(CC(=O)Nc2cccc(OC)c2)c1C,inactive
10,CC(=NNC(=S)N1CCCCCC1)c1cccc2cccnc12,inactive
11,COc1ccc(OC)c(S(=O)(=O)NC(C)CCc2ccccc2)c1 (stereo not drawn),inactive
12,Cc1ccc2oc(C(=O)Nc3ccc(S(=O)(=O)Nc4onc(C)c4C)cc3)c(C)c2c1,inactive
13,O=C(NCC1CCOCC1)c1ccc(OC2CCN(Cc3ccccn3)CC2)cc1,inactive
14,COCCCNCC1C(Oc2ccc(Cl)cc2)C(=O)N1c1ccccc1C (stereo not drawn),inactive
15,Cc1sc2ncn(CC(=O)N3CCC(C(N)=O)CC3)c(=O)c2c1S(=O)(=O)N1CCOCC1,inactive
16,CCN(Cc1ccncc1)C(=O)CCc1ccccc1,inactive
17,CN(C)S(=O)(=O)c1ccc(Cl)c(C(=O)NCCNC(=O)c2cc(S(=O)(=O)N(C)C)ccc2Cl)c1,inactive
18,Cc1ccc(CCNC(=O)CCc2nc3ccccc3[nH]2)cc1,inactive
19,NC(=O)CC(NC(=O)c1ccccc1)c1ccc(NC2CCN(Cc3ccccc3)CC2)c([N+](=O)[O-])c1 (stereo not drawn),inactive
20,COc1cc(N)c(Cl)cc1C(=O)NC1CCN(Cc2ccccc2)CC1,inactive
21,O=C(N/N=C(/CC(=O)c1cccs1)C(F)(F)F)c1ccc(O)cc1,inactive
22,CN1CCN(CCOc2ccc(Cc3ccccc3)cc2)CC1,inactive
23,Cn1c(=O)[nH]c(=O)c2c1nc(CN1CCOCC1)n2CCCc1ccccc1,inactive
24,CCn1c2ccccc2c2cc(NC(=O)c3ccccc3-c3ccccc3C(=O)O)ccc21,inactive
25,CS(=O)(=O)N(CC(=O)Nc1ccc(F)cc1F)C1CCCCC1,inactive
